# According to the supplement of paper PMC12645437, “Orthogonal IMiD-Degron Pairs Induce Selective Protein Degradation in Cells” (ACS Chemical Biology, 2025):
# Over roughly 8,300 sequences, “log2 fold change of degron read counts, EGFP-low vs EGFP+ sorted cells (limma voom), compound-induced degradation” has its median near -1.1; the highest 2% begin near 3.2. The sample holds the highest values, similar sequences and a random draw of the others, so the mix is not that of the screen.
# Target: T1, CRBN, Q96SW2
# T1 chain: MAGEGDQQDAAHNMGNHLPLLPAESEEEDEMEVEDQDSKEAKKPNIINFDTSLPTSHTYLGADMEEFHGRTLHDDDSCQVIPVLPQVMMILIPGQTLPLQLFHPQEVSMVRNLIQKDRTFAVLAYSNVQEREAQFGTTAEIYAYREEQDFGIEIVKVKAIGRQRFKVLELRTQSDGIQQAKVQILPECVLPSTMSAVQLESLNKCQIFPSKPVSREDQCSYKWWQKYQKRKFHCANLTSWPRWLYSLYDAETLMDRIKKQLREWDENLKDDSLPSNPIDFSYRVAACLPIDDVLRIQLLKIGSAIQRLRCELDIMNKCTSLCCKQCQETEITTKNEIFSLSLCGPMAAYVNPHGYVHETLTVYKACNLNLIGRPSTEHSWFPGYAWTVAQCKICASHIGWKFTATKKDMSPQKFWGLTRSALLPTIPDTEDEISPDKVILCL
# Test: log2 fold change of degron read counts, EGFP-low vs EGFP+ sorted cells (limma voom), compound-induced degradation; higher = more compound-induced degradation of the degron-EGFP fusion; degrons are variants of IKZF1/3 zinc finger 2; compound dose not given here
# Conditions: Jurkat, 18 h
# [1] = compound: compound 19 (5-tert-butyl-thalidomide)
# [2] = compound: compound 22 (5-morpholino-thalidomide)
# [3] = compound: compound 33 (diphenyl IMiD analogue)
# 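Also: pooled lentiviral library of zinc finger degron-EGFP fusions in mCherry-positive Jurkat cells, FACS-sorted after compound exposure, with degron abundance counted by next-generation sequencing.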
Sequence,log2 fold change of degron read counts [1],log2 fold change of degron read counts [2],log2 fold change of degron read counts [3],log2 fold change of degron read counts (compound: thalidomide)
"FGCPVCGAPFTQKGNLLRHIKL [46F_47G_49P_50V_52G_53A_54P_55F_67L_, Q9UKT9]",3.34,1.9,1.27,0.43
"FKCPVCGAPFTQKGNLLRHIKL [46F_47K_49P_50V_52G_53A_54P_55F_67L_, Q9UKT9]",2.06,1.94,0.0815,2.39
"FCCPVCGAPFTQKGNLLRHIKL [46F_47C_49P_50V_52G_53A_54P_55F_67L_, Q9UKT9]",3.13,2.6,1.7,2.1
"FDCPVCGAPFTQKGNLLRHIKL [46F_47D_49P_50V_52G_53A_54P_55F_67L_, Q9UKT9]",2.39,0.488,0.886,1.55
"FACPVCGAPFTQKGNLLRHIKL [46F_47A_49P_50V_52G_53A_54P_55F_67L_, Q9UKT9]",3.58,2.58,1.07,2.23
"FICDVCGAPFTQKGNLLRHIKL [46F_47I_49D_50V_52G_53A_54P_55F_67L_, Q9UKT9]",-0.148,3.08,1.53,1.67
"FLCPVCGAPFTQKGNLLRHIKL [46F_47L_49P_50V_52G_53A_54P_55F_67L_, Q9UKT9]",1.29,2.67,2.93,3.41
"FICNVCGAPFTQKGNLLRHIKL [46F_47I_49N_50V_52G_53A_54P_55F_67L_, Q9UKT9]",-0.34,2.49,1.6,2.07
"FICPVCGAPFTQKGNLLRHIKL [46F_47I_49P_50V_52G_53A_54P_55F_67L_, Q9UKT9]",1.18,3.94,2.58,3.08
"FSCPVCGAPFTQKGNLLRHIKL [46F_47S_49P_50V_52G_53A_54P_55F_67L_, Q9UKT9]",3.04,2.37,1.65,2.12
"FGCNVCGAPFTQKGNLLRHIKL [46F_47G_49N_50V_52G_53A_54P_55F_67L_, Q9UKT9]",-0.996,-1.44,-1.2,-1.32
"FDCPICGHFFTQKGNLLRHIKL [46F_47D_49P_50I_52G_53H_54F_55F_67L_, Q9UKT9]",-1.89,-2.22,-1.79,-1.75
"FICDVCGAWFTQKGNLLRHIKL [46F_47I_49D_50V_52G_53A_54W_55F_67L_, Q9UKT9]",-2.55,-1.74,-0.491,-1.83
"FMCPQCGARFTQKGNLLRHIKL [46F_47M_49P_50Q_52G_53A_54R_55F_67L_, Q9UKT9]",-1.45,-1.19,0.32,-0.605
"FGCNVCGAEFTQKGNLLRHIKL [46F_47G_49N_50V_52G_53A_54E_55F_67L_, Q9UKT9]",-2.62,-1.85,-0.606,-0.925
"FTCNQCGRVFTQKGNLLRHIKL [46F_47T_49N_50Q_52G_53R_54V_55F_67L_, Q9UKT9]",-2.75,-3.29,-2.33,-2.08
"FVCPVCGAPFTQKGNLLRHIKL [46F_47V_49P_50V_52G_53A_54P_55F_67L_, Q9UKT9]",1.79,3.33,2.13,3.19
"FYCDVCGAPFTQKGNLLRHIKL [46F_47Y_49D_50V_52G_53A_54P_55F_67L_, Q9UKT9]",3.09,2.39,1.86,-0.588
"FWCPVCGAPFTQKGNLLRHIKL [46F_47W_49P_50V_52G_53A_54P_55F_67L_, Q9UKT9]",3.23,2.92,2.67,1.06
"FYCPVCGAPFTQKGNLLRHIKL [46F_47Y_49P_50V_52G_53A_54P_55F_67L_, Q9UKT9]",3.48,3.24,2.82,1.62
"FHCPVCGAPFTQKGNLLRHIKL [46F_47H_49P_50V_52G_53A_54P_55F_67L_, Q9UKT9]",3.2,2.86,2.5,1.82
"FNCPVCGAPFTQKGNLLRHIKL [46F_47N_49P_50V_52G_53A_54P_55F_67L_, Q9UKT9]",3.41,2.62,1.33,2.25
"FTCPVCGAPFTQKGNLLRHIKL [46F_47T_49P_50V_52G_53A_54P_55F_67L_, Q9UKT9]",1.88,3.16,2.41,3.03
"FMCPVCGAPFTQKGNLLRHIKL [46F_47M_49P_50V_52G_53A_54P_55F_67L_, Q9UKT9]",2.53,3.59,3.09,2.96
"FECPVCGAPFTQKGNLLRHIKL [46F_47E_49P_50V_52G_53A_54P_55F_67L_, Q9UKT9]",1.88,-0.29,1.64,2.65
"FNCNVCGAPFTQKGNLLRHIKL [46F_47N_49N_50V_52G_53A_54P_55F_67L_, Q9UKT9]",1,-0.317,-0.912,-0.29
"FYCNVCGAPFTQKGNLLRHIKL [46F_47Y_49N_50V_52G_53A_54P_55F_67L_, Q9UKT9]",2.95,2.35,1.69,-0.11
"FNCDVCGAPFTQKGNLLRHIKL [46F_47N_49D_50V_52G_53A_54P_55F_67L_, Q9UKT9]",0.937,-0.417,-1.71,-1.34
